TGFb inhibitor: TGF-b pathway inhibition. HepG2 CAGA-GFP TGF-b/SMAD3 reporter, GFP fluorescence, 18 h; TGF-beta stimulated, 500 pg/mL final. Potency, µM (series often up to 46.1 µM), without a hit: at the highest dose activity, negative = inhibition, most hits filed as inhibitors. 410,000 compounds, 1.2% hits. AID 588855; further: on the % scale 0 is the no-effect control and ±100 the full control effect; nearly all actives have a fitted effect of over 65% in size
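GFP signal (ex488/em500-530) from TGF-beta-stimulated HEPG2 CAGA-GFP cells, 500 pg/mL final, 18 h at 37 degrees C in DMEM plus 1% FBS, normalized to unstimulated and DMSO-stimulated controls.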
ATXN2 expr inh: reduces ATXN2 reporter expression in HEK-293 cells. HEK-293 ATXN2-luciferase reporter, luminescence, 24 h. Potency, µM (titrated, usually from 57 µM), for the others: at the highest dose activity change, negative = inhibition, hits mostly inhibitors. 360,000 compounds, 0.72% hits. AID 1745845; further: on the % scale 0 is the no-effect control and ±100 the full control effect; nearly all actives have a fitted effect of over 55% in size
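ATXN2-luciferase reporter cells (luciferase flanked by upstream and downstream ATXN2 gene portions) were treated 24 h at 37 °C with compounds at up to 57 uM. SteadyGlo luminescence gave expression; GF-AFC fluorescence gave viability.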
HepG2 tox: kills HepG2 cells in TGF-b inhibitor counter-screen. HepG2 CAGA-GFP viability, ATP luminescence, 18 h. Potency, µM (highest dose often 46.1 µM), for inactives: top-dose activity change, negative = cytotoxicity, usual class: cytotoxic. 410,000 compounds, 0.76% hits. AID 588856
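CellTiter-Glo luminescence gave cytotoxicity after 18 hours at 37 degrees C. The cells were HepG2 CAGA-GFP in 1% FBS DMEM, stimulated with 500 pg/mL TGF-beta after compound addition. %Activity was normalised to no-cell wells (complete cell-killing) and DMSO (no toxicity), and curves were fitted and classified.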
HT1080NT lethal: kills 2HG-producing HT-1080-NT fibrosarcoma cells | HT-1080-NT fibrosarcoma viability, CellTiter-Glo ATP luminescence, 48 h | Potency, µM (highest dose often 46.1 µM), for inactives: at the top dose activity, negative = less viability, hits mostly cytotoxic | 360,000 compounds, 1.6% hits;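 further: NT is the 2HG producing partner of a matched IDH1 knockdown line; 0% = DMSO-treated cells and -100% = media-only wells without cells; nearly all actives have a fitted effect of over 55% in size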
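HT-1080-NT; 750 cells/well; 5% FBS RPMI; 48 h compound, 37 degrees C; CellTiter-Glo luminescence; curve fitting and curve-class assignment.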
S2 tox: cell viability loss in ATXN counter-screen; 400,000 compounds, 0.49% hits; S2 cells (HEK-293 line with an ATXN2-luciferase reporter) viability, CellTiter-Fluor protease fluorescence, 24 h; Potency, µM (top dose mostly 56.7 µM), most hits filed as cytotoxic; further: nearly all actives have a fitted effect of over 40% in size
HT1080 IDH1KD tx: kills HT-1080 cells with IDH1 knockdown. 360,000 compounds, 2% hits. Potency, µM (series often up to 46.1 µM), for the others: top-dose activity, negative = toxicity, usual class: cytotoxic. AID 686971. HT-1080 IDH1 knockdown viability, ATP luminescence, 48 h;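 further: 0% = DMSO wells and -100% = cell-free medium wells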
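In this qHTS, HT-1080 cells depleted of IDH1 are exposed for 48 h at 37 °C to compound titrations. Toxicity is scored from CellTiter-Glo luminescence, with DMSO as full viability and medium alone as none.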
* hit, by the source's call; i = inactive; ? = inconclusive; . = no result given. Compounds with a hit are over-represented: about 3.9% of the library has one in this group of screens. The call rests on the fitted dose curve; in most records, active means well fitted curve in the direction sought with a large enough effect; inconclusive means small, poorly fitted or top-dose-only effect, or another doubt; inactive means no such curve, though single readings can be large; an effect the other way counts as inactive or inconclusive. Potency means the concentration at half of the fitted maximal effect.

SMILES	TGFb inhibitor	ATXN2 expr inh	HepG2 tox	HT1080NT lethal	S2 tox	HT1080 IDH1KD tx
CCNC(=O)c1cc(NC(=O)COC)cc2nc(-c3ccncc3)n(C)c12	.	.	.	.	i	.
COc1ccc(NC(=O)c2nc(SC)ncc2Cl)cc1	4%	-6%	-18%	3%	i	10%
COc1nc(N)nc(NC(=O)c2cccs2)c1N=O	?	2%	13µM*	16µM*	?	18µM*
Cc1nc(C)c2c(=O)cc(-c3ccccc3)[nH]c2n1	24%	-6%	-16%	10µM*	i	8.9µM*
COC1=Nc2ccccc2N2CCN=C12	1%	-3%	-18%	-1%	i	?
Oc1ccc(CNc2ccc(F)cc2)c2cccnc12	?	-16%	-67%	18µM*	i	18µM*
O=C(N/N=C/c1cccc(Br)c1)c1ccc(Br)cc1	-21%	2%	-38%	-14%	i	-15%
CCCOc1ccc(C(=O)NNC(=S)NC(=O)c2cccs2)cc1	6%	?	1%	?	?	21µM*
N=c1sc2ccccc2n1-c1ccccc1	?	1%	-28%	-10%	i	?
CCN(CC)CCN(C(=O)c1ccco1)c1nc2ccc(F)cc2s1	4%	.	2%	.	.	.
O=C(Nc1cnccn1)c1ccncc1	-4%	0%	1%	-2%	i	-11%
CN(C)c1ccc(CCC2C=Cc3ccccc32)cc1 (stereo not given)	-12%	.	9%	.	.	.
Cc1nc(SC2CC(=O)N(c3ccccc3)C2=O)nc2c1CCCC2 (stereo not given)	13%	6%	-9%	?	i	11µM*
COc1ccc(C2CC(O)(c3ccccc3)Oc3cc(C)c(Cl)c(C)c32)cc1 (stereo not given)	?	.	-39%	.	.	.
Cc1ccccc1C(=O)Nc1ccc(C(=O)OCc2cc(=O)n3c4c(sc3n2)CCCC4)cc1	11µM*	.	8.9µM*	.	.	.
C1=Cc2ccccc2/C1=C\c1cccc(/C=C2\C=Cc3ccccc32)c1	?	.	-97%	.	.	.
O=[N+]([O-])c1ccc(Sc2ccncn2)c([N+](=O)[O-])c1	11µM*	.	10µM*	18µM*	.	15µM*
COc1cccc2c(=O)c(SC(F)(F)C(F)C(F)(F)F)c(C)[nH]c12 (stereo not given)	-6%	15%	-13%	?	?	21µM*
CC(=O)CCSc1ncnc2sc(-c3ccccc3)cc12	?	91%	-20%	-5%	i	-4%
CCCCOc1ncnc2c1[nH]c1ccc(OCC)cc12	4%	5%	-4%	?	i	22%
CCc1cc(-c2[nH]ncc2-c2ccc3c(c2)OCO3)c(O)cc1O	?	11µM*	-94%	?	?	?
COc1ccc(-c2ccc(CN3C(C(C)C)C(=O)N(Cc4cn(CCC5OCCO5)nn4)CCS3(=O)=O)cc2)cc1OC (stereo not given)	11%	-7%	-8%	-1%	?	-5%
COc1ccc2c(c1)c1c(c(=O)n(-c3ccc(C)cc3)c(=O)n1CC(=O)Nc1cc(C)ccc1C)n2C	11%	8%	-1%	.	i	.
Cc1cc(N2CCCC2)nc2ccc(NC(=S)NCCCN3CCC(C)CC3)cc12	?	?	18µM*	23µM*	?	23µM*
CCOC(=O)c1scc(-c2ccccc2)c1S(=O)(=O)N1CCN(c2ccccc2OC)CC1	?	-18%	-26%	.	?	.
SMILES	TGFb inhibitor	ATXN2 expr inh	HepG2 tox	HT1080NT lethal	S2 tox	HT1080 IDH1KD tx
Cc1nc(-c2ccccc2)nc2[nH]c(-c3ccccc3)cc(=O)c12	1%	-33%	-16%	-14%	i	-13%
Cc1c(N2C(=O)/C(=C/C3CC=CCC3)SC2=S)c(=O)n(-c2ccccc2)n1C (stereo not given)	?	-10%	-28%	?	i	-24%
O=C1CCN(Cc2cccc(C(F)(F)F)c2)CCN1Cc1ccccn1	.	.	.	.	i	.
COc1ccc(/C=C2\C(=O)N(c3c(Cl)cc(Cl)cc3Cl)N=C2NC(=O)c2cccc([N+](=O)[O-])c2)cc1	0%	32µM*	2%	1%	.	10%
COCCNc1nc(NC(C)C)nc2ccsc12	-16%	4%	-7%	30%	i	21%
CC(=O)Nc1cc(-c2ccccc2F)cn2c(-c3ccccc3)cnc12	-14%	4%	-33%	-17%	?	-16%
COC(=O)c1cn(C(=O)c2ccc(C)cc2C)c2ccccc12	-7%	-19%	-9%	?	i	6.5µM*
Cc1cccc(Nc2nc(N)c([N+](=O)[O-])c(N3CC(C)OC(C)C3)n2)c1 (stereo not given)	0%	-29%	1%	4%	?	5%
CCOC(=O)Nc1cc2c(c(N)n1)N=C(c1ccccc1)CN2	?	11%	-7%	0.46µM*	?	?
Cc1cc(=O)oc2cc(NC(=O)C(C)Oc3cccc(Cl)c3)ccc12 (stereo not given)	?	-23%	-15%	26µM*	?	?
CC(=O)Nc1ccc(S(=O)(=O)N2CCN(c3nc(NC4CCCC4)c4ccccc4n3)CC2)cc1	?	?	-23%	18µM*	.	?
O=C(NCC1(N2CCOCC2)CCCC1)c1cnn(-c2nccc(-c3ccco3)n2)c1C1CC1	.	.	.	.	i	.
CCc1ccc(C(=O)NNc2cc(Cl)cc(Cl)c2)cc1	?	-17%	-2%	-28%	i	?
COCCNc1nc2cc(-c3ccc(F)cc3)sc2c(=O)n1C	-2%	8%	0%	-4%	i	0%
Cc1ccc(Sc2ccc(NC(=O)CCl)cc2)cc1C	?	32µM*	-107%	-24%	?	-27%
CC(=O)OCC1=C[C@@H]2OC(=O)C3=CO[C@@H](O[C@@H]4O[C@H](CO)[C@@H](O)[C@H](O)[C@H]4O)[C@H]1[C@@H]32	10%	8%	0%	15%	i	2%
O=C(NC(c1ccc(F)cc1)c1ccc2ccccc2n1)C1CCN(Cc2ccc(Oc3ccccc3)cc2)CC1 (stereo not given)	?	-32%	-3%	-60%	i	?
Cc1ccc(N(CC(=O)Nc2cc(C)cc(C)c2)S(=O)(=O)c2c(C)noc2C)cc1	?	?	-38%	18µM*	i	?

From PubChem BioAssay
